In PubChem BioAssay (EPA / NIEHS):
Inconclusive results are not listed. Active and inactive are the calls of the source. Rule for the calls, unless noted: active = hit-call score of the fitted dose curve at least 0.9, where 1 is the maximum; inactive = score below 0.9.

Assay: CCTE_Shafer_MEA_dev_bursting_electrodes_number: CCTE's Neural Network Formation Assay for Number of Bursting Electrodes, Shafer Lab (AID 2284043; active = hit-call score of the fitted dose curve at least 0.9, where 1 is the maximum;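 for AC50: potency is for loss of bursting electrodes relative to DMSO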)
Method in brief: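 Rat cortical primary neurons, 48-well MEA, 16 electrodes/well; dosing DIV 0–12, re-dosed with full media change DIV 5, 9. Recordings DIV 5/7/9/12, AxIS adaptive spike detector; bursting electrode = ≥1 burst/2 min. AUC across days; loss of signal vs DMSO.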

**Q.** Which outcome does the source give for `Cn1c(=O)c2c(ncn2C)n(C)c1=O` here?
**A.** inactive

**Q.** For `COc1ccc(-n2nc(C(F)F)cc2-c2ccc(S(C)=O)cc2)cc1` (stereo not given), which AC50 is on record?
**A.** 10000 nM (active)

**Q.** Which AC50 does the source give for `CCC(C)(C)C(=O)O[C@H]1C[C@@H](C)C=C2C=C[C@H](C)[C@H](CC[C@@H]3C[C@@H](O)CC(=O)O3)[C@H]21` here?
**A.** 1060 nM (active)

**Q.** With `CC[C@H](C)C(=O)O[C@H]1C[C@@H](C)C=C2C=C[C@H](C)[C@H](CC[C@@H]3C[C@@H](O)CC(=O)O3)[C@H]21` as the compound, how does the AC50 read?
**A.** 1910 nM (active)

**Q.** Which outcome does the source give for `NC(=O)NO` here?
**A.** inactive

**Q.** Which AC50 does the source give for `CNCc1ccc(NC(=O)c2c[nH]c3c2C(=O)CCC3)cc1` here?
**A.** 1980 nM (active)

**Q.** For `CC[C@H]1OC(=O)[C@H](C)[C@@H](O[C@H]2C[C@@](C)(OC)[C@@H](O)[C@H](C)O2)[C@H](C)[C@@H](O[C@@H]2O[C@H](C)C[C@H](N(C)C)[C@H]2O)[C@](C)(O)C[C@@H](C)C(=O)[C@H](C)[C@@H](O)[C@]1(C)O`, which outcome is on record?
**A.** inactive

**Q.** Which outcome does the source give for `O=P(OC(CCl)CCl)(OC(CCl)CCl)OC(CCl)CCl` here?
**A.** inactive

**Q.** Which outcome does the source give for `Nc1nc2ncc(CNc3ccc(C(=O)N[C@@H](CCC(=O)O)C(=O)O)cc3)nc2c(=O)[nH]1` here?
**A.** inactive

**Q.** Which outcome does the source give for `O=C1CCC(N2C(=O)c3ccccc3C2=O)C(=O)N1` (stereo not given) here?
**A.** inactive

Assay: CCTE_Shafer_MEA_dev_per_burst_interspike_interval: CCTE's Neural Network Formation Assay for Burst Interspike Interval, Shafer Lab (AID 2284044);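 note: mean spike spacing inside bursts as AUC over recordings on days 5 7 9 12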;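 for AC50: potency for a decrease of within-burst interspike interval below DMSO level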
Method in brief: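 Mean interspike interval within single-electrode bursts, averaged over bursting electrodes, from rat cortical cultures on MEA plates recorded on days 5, 7, 9 and 12. Continuous compound exposure from plating; trapezoidal AUC fitted downward relative to DMSO.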

**Q.** For `Cn1c(=O)c2c(ncn2C)n(C)c1=O`, which outcome is on record?
**A.** inactive

**Q.** With `COc1ccc(-n2nc(C(F)F)cc2-c2ccc(S(C)=O)cc2)cc1` (stereo not given) as the compound, how does the outcome read?
**A.** inactive

**Q.** Which outcome does the source give for `CCC(C)(C)C(=O)O[C@H]1C[C@@H](C)C=C2C=C[C@H](C)[C@H](CC[C@@H]3C[C@@H](O)CC(=O)O3)[C@H]21` here?
**A.** inactive

**Q.** With `CC[C@H](C)C(=O)O[C@H]1C[C@@H](C)C=C2C=C[C@H](C)[C@H](CC[C@@H]3C[C@@H](O)CC(=O)O3)[C@H]21` as the compound, how does the AC50 read?
**A.** 2900 nM (active)

**Q.** For `NC(=O)NO`, which outcome is on record?
**A.** inactive

**Q.** With `CNCc1ccc(NC(=O)c2c[nH]c3c2C(=O)CCC3)cc1` as the compound, how does the outcome read?
**A.** inactive

**Q.** Which outcome does the source give for `CC[C@H]1OC(=O)[C@H](C)[C@@H](O[C@H]2C[C@@](C)(OC)[C@@H](O)[C@H](C)O2)[C@H](C)[C@@H](O[C@@H]2O[C@H](C)C[C@H](N(C)C)[C@H]2O)[C@](C)(O)C[C@@H](C)C(=O)[C@H](C)[C@@H](O)[C@]1(C)O` here?
**A.** inactive

**Q.** For `O=P(OC(CCl)CCl)(OC(CCl)CCl)OC(CCl)CCl`, which outcome is on record?
**A.** inactive

**Q.** With `Nc1nc2ncc(CNc3ccc(C(=O)N[C@@H](CCC(=O)O)C(=O)O)cc3)nc2c(=O)[nH]1` as the compound, how does the outcome read?
**A.** inactive

**Q.** With `O=C1CCC(N2C(=O)c3ccccc3C2=O)C(=O)N1` (stereo not given) as the compound, how does the outcome read?
**A.** inactive

Assay: CCTE_Shafer_MEA_dev_burst_duration_mean: CCTE's Neural Network Formation Assay for Mean Burst Duration, Shafer Lab (AID 2284045)
Method in brief: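 Rat cortical cultures, 1.5 x 10^5 cells/well with laminin drop; continuous dosing days 0–12, media plus treatment refreshed DIV 5, 9. AxIS adaptive spike detection; mean single-electrode burst duration, AUC over four recordings, negative direction vs DMSO.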

**Q.** Which outcome does the source give for `Cn1c(=O)c2c(ncn2C)n(C)c1=O` here?
**A.** inactive

**Q.** Which outcome does the source give for `COc1ccc(-n2nc(C(F)F)cc2-c2ccc(S(C)=O)cc2)cc1` (stereo not given) here?
**A.** inactive

**Q.** Which outcome does the source give for `CCC(C)(C)C(=O)O[C@H]1C[C@@H](C)C=C2C=C[C@H](C)[C@H](CC[C@@H]3C[C@@H](O)CC(=O)O3)[C@H]21` here?
**A.** inactive

**Q.** Which outcome does the source give for `CC[C@H](C)C(=O)O[C@H]1C[C@@H](C)C=C2C=C[C@H](C)[C@H](CC[C@@H]3C[C@@H](O)CC(=O)O3)[C@H]21` here?
**A.** inactive

**Q.** For `NC(=O)NO`, which outcome is on record?
**A.** inactive

**Q.** For `CNCc1ccc(NC(=O)c2c[nH]c3c2C(=O)CCC3)cc1`, which outcome is on record?
**A.** inactive

**Q.** Which outcome does the source give for `CC[C@H]1OC(=O)[C@H](C)[C@@H](O[C@H]2C[C@@](C)(OC)[C@@H](O)[C@H](C)O2)[C@H](C)[C@@H](O[C@@H]2O[C@H](C)C[C@H](N(C)C)[C@H]2O)[C@](C)(O)C[C@@H](C)C(=O)[C@H](C)[C@@H](O)[C@]1(C)O` here?
**A.** inactive

**Q.** For `O=P(OC(CCl)CCl)(OC(CCl)CCl)OC(CCl)CCl`, which outcome is on record?
**A.** inactive

**Q.** Which outcome does the source give for `Nc1nc2ncc(CNc3ccc(C(=O)N[C@@H](CCC(=O)O)C(=O)O)cc3)nc2c(=O)[nH]1` here?
**A.** inactive

**Q.** Which outcome does the source give for `O=C1CCC(N2C(=O)c3ccccc3C2=O)C(=O)N1` (stereo not given) here?
**A.** inactive

Assay: CCTE_Shafer_MEA_dev_interburst_interval_mean: CCTE's Neural Network Formation Assay for Mean Interburst Interval, Shafer Lab (AID 2284046);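 note: well-mean interburst interval of bursting electrodes as AUC over four recording days; curve fitted for decrease in interburst interval relative to DMSO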
Method in brief: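 Network formation assay in primary rat cortical cultures, exposed from DIV 0 to 12. Mean interburst interval per well, integrated as AUC over four recordings.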

**Q.** For `Cn1c(=O)c2c(ncn2C)n(C)c1=O`, which outcome is on record?
**A.** inactive

**Q.** Which outcome does the source give for `COc1ccc(-n2nc(C(F)F)cc2-c2ccc(S(C)=O)cc2)cc1` (stereo not given) here?
**A.** inactive

**Q.** With `CCC(C)(C)C(=O)O[C@H]1C[C@@H](C)C=C2C=C[C@H](C)[C@H](CC[C@@H]3C[C@@H](O)CC(=O)O3)[C@H]21` as the compound, how does the AC50 read?
**A.** 887 nM (active)

**Q.** Which AC50 does the source give for `CC[C@H](C)C(=O)O[C@H]1C[C@@H](C)C=C2C=C[C@H](C)[C@H](CC[C@@H]3C[C@@H](O)CC(=O)O3)[C@H]21` here?
**A.** 2900 nM (active)

**Q.** Which outcome does the source give for `NC(=O)NO` here?
**A.** inactive

**Q.** With `CNCc1ccc(NC(=O)c2c[nH]c3c2C(=O)CCC3)cc1` as the compound, how does the outcome read?
**A.** inactive

**Q.** For `CC[C@H]1OC(=O)[C@H](C)[C@@H](O[C@H]2C[C@@](C)(OC)[C@@H](O)[C@H](C)O2)[C@H](C)[C@@H](O[C@@H]2O[C@H](C)C[C@H](N(C)C)[C@H]2O)[C@](C)(O)C[C@@H](C)C(=O)[C@H](C)[C@@H](O)[C@]1(C)O`, which outcome is on record?
**A.** inactive

**Q.** With `O=P(OC(CCl)CCl)(OC(CCl)CCl)OC(CCl)CCl` as the compound, how does the outcome read?
**A.** inactive

**Q.** With `Nc1nc2ncc(CNc3ccc(C(=O)N[C@@H](CCC(=O)O)C(=O)O)cc3)nc2c(=O)[nH]1` as the compound, how does the outcome read?
**A.** inactive

**Q.** Which outcome does the source give for `O=C1CCC(N2C(=O)c3ccccc3C2=O)C(=O)N1` (stereo not given) here?
**A.** inactive
